Compound activity (PubChem)
The list is not random: actives were taken first. Their share in the collection is about 1.2%.
Avidin fluor: green autofluorescence of compounds with avidin beads – biophysical, 488/530 nm, flow cytometry, artefact control, profiling panel. compound fluorescence 488/530 nm; hits give high values. 0.38% of 220,000 active. fluorescence (KMESF) at 10 µM; in the data active = fluorescence above about 47
GSH bead fluor: compound fluorescence on glutathione beads, profiling panel, artefact control, biophysical, 488/530 nm, flow cytometry; GSH beads flow cytometry, compound fluorescence 488/530 nm; hits give high values; fluorescence (KMESF) at 10 µM; 0.25% of 190,000 active; in the data active = fluorescence above about 89;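 also: glutathione beads carrying GST-tagged Bcl family fusion proteins plus one bare bead set; values are compound well signal with DMSO vehicle wells as background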
RGS8-Gao reg: RGS8-Galphao binding modulators, primary screen, biochemical, multiplexed bead flow cytometry | Guanine nucleotide-binding protein G(o) subunit alpha (Homo sapiens), P09471 | actives lie on both sides | response (percent of control binding), % at 10 µM | 0.34% of 220,000 active | AID 1423, 2008; in the data active = response below about 60% or above about 140%; inactive = in between;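 also: Galphao activated as the GDP aluminium fluoride complex binding bead-coupled RGS8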
Target sequence (P09471 whole entry, looked up): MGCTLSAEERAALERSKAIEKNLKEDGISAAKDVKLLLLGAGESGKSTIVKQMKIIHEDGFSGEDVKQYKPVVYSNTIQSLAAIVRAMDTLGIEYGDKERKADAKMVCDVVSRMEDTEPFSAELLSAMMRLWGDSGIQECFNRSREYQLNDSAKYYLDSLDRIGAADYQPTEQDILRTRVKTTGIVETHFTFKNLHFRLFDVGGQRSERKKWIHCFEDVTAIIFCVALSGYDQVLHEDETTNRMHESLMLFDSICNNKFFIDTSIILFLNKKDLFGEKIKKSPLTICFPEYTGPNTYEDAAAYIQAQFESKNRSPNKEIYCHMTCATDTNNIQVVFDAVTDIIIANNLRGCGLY
RGS4-Gao reg: modulators of RGS4 binding to Galphao, primary screen, biochemical, multiplexed bead flow cytometry; actives lie on both sides; Guanine nucleotide-binding protein G(o) subunit alpha (Homo sapiens), P09471; 0.33% of 220,000 active; binding response (% of control), % at 10 µM; in the data active = binding response below about 49% or above about 150%; inactive = in between;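 also: fluorescent Galphao activated with aluminum fluoride binding bead-coupled RGS4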
RGS7-Gao reg: RGS7-Galphao binding modulators, primary screen, biochemical, multiplexed bead flow cytometry. actives lie on both sides. binding response (% of control), % at 10 µM. 0.35% of 220,000 active. AID 1439, 2008; in the data active = binding response below about 49% or above about 150%; inconclusive = no clear call, values can overlap the other calls; inactive = in between;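 also: fluorescent Galphao held in activated GDP-AlF4 state binding bead-coupled RGS7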
RGS16-Gao: modulators of RGS16 binding to Galphao, primary screen, biochemical, human proteins, multiplexed bead flow cytometry. bead-based flow cytometry RGS16-Galphao binding, fluorescence; actives lie on both sides. binding response (% of control), % at 10 µM. 0.38% of 220,000 active;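 also: Galphao activated by GDP with aluminum fluoride before binding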
Target sequence (O15492 whole entry, looked up): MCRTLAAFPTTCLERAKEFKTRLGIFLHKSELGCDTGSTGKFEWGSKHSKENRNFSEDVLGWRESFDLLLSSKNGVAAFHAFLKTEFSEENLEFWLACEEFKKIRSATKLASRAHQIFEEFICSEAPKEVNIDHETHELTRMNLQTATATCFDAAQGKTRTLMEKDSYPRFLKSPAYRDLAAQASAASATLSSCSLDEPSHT
Target sequence (P09471 whole entry, looked up): as the sequence (P09471 whole entry, looked up) above
RGS-Gao: modulators of RGS–Galpha-o binding, primary screen, biochemical, multiplexed beads, flow cytometry, RGS4/7/8/16/19. multiplexed bead flow cytometry. RGS4–Galpha-o binding response, % at 10 µM. shares compounds with RGS16-Gao. 99% of 1,600 active;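 also: fluorescently labeled Galpha-o bound to GDP with aluminium fluoride binding biotinylated RGS beads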
Avidin counter: disruption of biotin probe capture by avidin, counter-screen for RGS protein interaction modulators, biochemical, flow cytometry, bead-based; shares compounds with RGS16-Gao; streptavidin beads, fluorescein-biotin binding; inhibition, % at 10 µM; 1,700 tested, under 10 active; AID 1783, 2009;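 active = inhibition above 50%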;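 also: median green fluorescence of gated singlet beads compared with DMSO control wells; 0% = DMSO wells and 100% = complete loss of bead fluorescence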
RGS8-Gao single: RGS8-Galphao binding modulators, confirmation, biochemical, multiplexed bead flow cytometry, single concentration | bead-based flow cytometry RGS8-Galphao binding, fluorescence; actives lie on both sides | binding response (% of control), % at 10 µM | AID 1836, 2009 | 3% of 1,700 active | shares compounds with RGS16-Gao; in the data active = binding response below about 72% or above about 130%; inactive = in between;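 also: Galphao activated as GDP AlF4 complex before binding bead RGS8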
RGS7-Gao single: RGS7-Galphao binding modulators, confirmation, biochemical, multiplexed bead flow cytometry, single concentration. shares compounds with RGS16-Gao. bead-based flow cytometry RGS7-Galphao binding; actives lie on both sides. response (percent of control binding), % at 10 µM. 7.8% of 1,700 active. AID 1837, 2009; in the data active = response below about 75% or above about 130%; inactive = in between;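 also: fluorescent Galphao activated with GDP and aluminum fluoride binding bead-coupled RGS7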
RGS16-Gao conf: modulators of RGS16-Galphao protein binding, confirmation, biochemical, single concentration, multiplexed bead flow cytometry | shares compounds with RGS16-Gao | bead-based flow cytometry; actives lie on both sides | response (% of control binding), % at 10 µM | 4% of 1,700 active | AID 1838, 2009; in the data active = response below about 74% or above about 130%; inactive = in between;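 also: Galphao activated as the GDP aluminium fluoride complex binding bead-coupled RGS16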
RGS4-Gao confirm: modulators of RGS4-Galphao protein binding, confirmation, biochemical, single concentration, multiplexed bead flow cytometry. 4% of 1,700 active. binding response (% of control), % at 10 µM. shares compounds with RGS16-Gao. actives lie on both sides; in the data active = binding response below about 74% or above about 130%; inactive = in between
RGS19-Gao single: regulators of RGS19-Galphao binding, confirmation, biochemical, single point, multiplexed bead flow cytometry | shares compounds with RGS16-Gao | bead-based flow cytometry RGS19-Galphao binding; actives lie on both sides | 5% of 1,700 active | response (percent of control binding), % at 10 µM | AID 1841, 2009; in the data active = response below about 50% or above about 160%; inactive = in between;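 also: 100% = no compound control and 0% = blank background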
Numbers without * were called inactive; u = inconclusive; x = not tested or not shown; [ ] = another dose, or the depositor's remark. Unless noted, no rule for the calls is given here.

SMILES	Avidin fluor	GSH bead fluor	RGS8-Gao reg	RGS4-Gao reg	RGS7-Gao reg	RGS16-Gao	Avidin counter	RGS8-Gao single	RGS7-Gao single	RGS16-Gao conf	RGS4-Gao confirm	RGS19-Gao single	others
Cc1ccc2[nH]c(-c3ccccc3)cc(=O)c2c1	33	12	96	98	103	94	x	x	x	x	x	x
Oc1ccc(N=Cc2ccc(O)c(O)c2)cc1	2	6	61	59	49*	0	-3	89	86	88	89	81	RGS-Gao=59*
CCOc1ccc(CCNC(=O)c2[nH]c(C)c(C(C)=O)c2C)cc1OCC	x	10	x	x	x	x	3	101	96	99	98	91
Cc1cccc(N2C(=O)CS/C2=N\NC(=O)c2ccc(Br)cc2)c1C	20	13	106	103	106	112	x	x	x	x	x	x
O=C1C(=O)N(Cc2ccccc2)C(=O)N1CCOc1ccccc1	7	19	58*	56	52	49	0	103	102	104	105	91	RGS-Gao=56*
COc1ccc(CCNC(=O)c2ccc(=O)[nH]n2)cc1OC	7	41	100	104	103	106	x	x	x	x	x	x
NC(=O)NC(=O)COC(=O)c1cccc(S(=O)(=O)N2CCCCCC2)c1	13	x	96	98	u	95	x	x	x	x	x	x
O=C(Nc1cccc(F)c1)N1CCCC(CNS(=O)(=O)Cc2ccccc2)C1 (configuration not stated)	10	24	108	105	107	112	x	x	x	x	x	x
CCCn1c(SCC(=O)N2CCCC2)nc2c1c(=O)n(C)c(=O)n2C	77*	9	93	157*[activator]	188*[activator]	107	-1	100	95	97	97	97
CCN(CC)CCN1C(=O)C(=O)/C(=C(/O)c2c(C)[nH]c(C(=O)OC)c2C)C1c1ccccc1OC (configuration not stated)	23	6	145*[activator]	176*[activator]	159*[activator]	266	0	100	108	103	105	101
COc1ccccc1N1CCN(C(=O)CSc2nc(-c3ccccc3)cc(=O)[nH]2)CC1	29	22	101	100	97	103	x	x	x	x	x	x
NNC(=O)c1ccc(COCC(F)(F)F)cc1	13	x	100	98	u	101	x	x	x	x	x	x
N#CCSc1nnc2sc3ccccc3n12	6	23	104	102	98	101	x	x	x	x	x	x
Cc1cc[n+]2n1CC(O)C2 (configuration not stated)	x	x	x	x	x	x	2	103	97	101	103	85
COc1ccc2nc(SCC(=O)Nc3ccccc3C#N)[nH]c2c1	6	20	102	101	97	97	x	x	x	x	x	x
COc1ccc(OC)c(C2=NOC(C(=O)Nc3ccccc3SC)C2)c1 (configuration not stated)	12	34	95	91	98	96	x	x	x	x	x	x
Cc1cc(S(=O)(=O)N2CCN(c3ccccc3C)CC2)ccc1F	5	23	104	102	102	106	x	x	x	x	x	x
CS(=O)(=O)Nc1ccc(C(=O)NCCC2=CCCCC2)cc1	x	38	x	x	x	x	-2	102	105	102	101	101
COc1ccc(NC(=O)Cn2nnc(-c3ccccc3NC(=O)c3ccco3)n2)cc1	35	14	103	106	105	103	x	x	x	x	x	x
CCOC(=O)C1CCN(S(=O)(=O)Cc2ccc(Cl)cc2)CC1	x	34	x	170*[activator]	164*[activator]	x	0	88	61*	78	77	61
COc1ccc(C2CC(c3ccccc3)=NN2C(=O)COC(=O)c2nc3nccc(C)n3n2)cc1 (configuration not stated)	10	12	98	97	97	96	x	x	x	x	x	x
Cc1cc(NC(=O)c2cc(-c3cccs3)nc3ccccc23)no1	233*	18	97	95	256*[activator]	107	5	100	94	102	100	76	RGS-Gao=95*
COc1ccc(NC(=O)NCCc2ccc(Cl)cc2)cc1OC	-1	16	12*	7.0*	-3.3*	0.8*	1	106	104	106	103	103
CCOc1ccc(NC(=O)COC(=O)CCS(=O)(=O)c2ccc(C)cc2)cc1	11	17	102	100	100	113	x	x	x	x	x	x
O=C(O)Cn1c(=O)cnc2ccccc21	8	10	104	102	103	109	x	x	x	x	x	x
Cc1nn(-c2cc(N3CCOCC3)ccc2[N+](=O)[O-])c(=O)c2ccccc12	67*	17	100	110	161*[activator]	101	-2	106	93	106	102	105	RGS-Gao=110*
C=CCn1c(Cc2c[nH]c3ccccc23)nnc1SCC(=O)NCc1ccccc1	5	26	54*	47*	42*	38	-1	101	103	100	103	106
Cc1ccc(NC(=O)CSc2nnc3ccccn23)cc1S(=O)(=O)N1CCOCC1	12	15	102	102	u	100	x	x	x	x	x	x
